Compound activity from PubChem BioAssay.
Lamin A splicing: qHTS Assay for Modulators of Lamin A Splicing; 200,000 compounds, 0.01% hits; Potency, µM (highest dose often 46.1 µM), for the others: at the top dose ratio change, negative = inhibition, hits mostly inhibitors; HeLa LMNA splicing GFP/RFP minigene ratio, 48 h; active = well fitted inhibition curve with a large enough effect in the signal ratio, with a control signal flat, not every such curve was filed as active; inconclusive = small, poorly fitted or top-dose-only effect, or effect the other way, or a change in a side signal; the % refers to the signal ratio; also: % is scaled to controls: 0 for no effect and ±100 for the full control effect
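S3 HeLa stable clones carrying a lamin A-EGFP splicing minigene plus DsRed2 were seeded at 600 cells/well in Opti-MEM with 2% FBS, pin-dosed and incubated 48 h at 37°C. Acumen cytometry (488 nm) gave the GFP/RFP total-intensity ratio.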
KDM4E inh: qHTS Assay for Inhibitors of Human Jumonji Domain Containing 2E (JMJD2E); Lysine-specific demethylase 4E (Homo sapiens), B2RXH2; JMJD2E catalytic domain, FDH-coupled NADH fluorescence (FDH is formaldehyde dehydrogenase); Potency, µM (doses to about 57.1 µM), for inactives: top-dose activity change, negative = inhibition, actives largely listed as inhibitors; 230,000 compounds, 1.6% hits; AID 2147, 2009;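 also: 0% = wells with enzyme and -100% = buffer wells without enzyme; nearly all actives have a fitted effect of over 50% in size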
HTT cytoprotect: qHTS Multiplex Assay to Identify Dual Action Probes in a Cell Model of Huntington: Cytoprotection (ATP); 230,000 compounds, 0.14% hits; AID 1471, 2008; Potency, µM (top dose mostly 56.4 µM), for the others: cytoprotection (ATP increase), usual class: activators; PC12 HTT-Q103 induced, cytoprotection, ATP luminescence, 40 h; active = well fitted curve in the direction sought with a large enough effect; inconclusive = small, poorly fitted or top-dose-only effect, or another doubt; inactive = no such curve, though single readings can be large; an effect the other way counts as inactive or inconclusive; also: % of control where 0% means no effect; nearly all actives have a fitted effect of over 45% in size
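PC12 cells with ecdysone-inducible HTT exon 1 Q103-GFP, induced with 100 nM tebufenozide and co-treated with library compounds in a dose series (1536-well, 1500 cells/well). Cytoprotection read as ATP content by ATPlite luminescence.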
ALDH1A1 inh: qHTS Assay for Inhibitors of Aldehyde Dehydrogenase 1 (ALDH1A1); Purified ALDH1A1, NADH fluorescence, propionaldehyde substrate; Potency, µM (top dose mostly 75.3 µM), without a hit: top-dose activity, negative = inhibition, usual class: inhibitors; 220,000 compounds, 7.3% hits; AID 1030, 2008;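 also: plate controls were no enzyme wells and a reference inhibitor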
HTT aggregate: qHTS Multiplex Assay to Identify Dual Action Probes in a Cell Model of Huntington: Aggregate Formation (GFP); Potency, µM (highest dose often 46.1 µM), for inactives: top-dose activity change, negative = inhibition, hits mostly inhibitors; 220,000 compounds, 1.1% hits; PC12 HttQ103-GFP aggregates, Acumen cytometry, 40 h; active = well fitted curve in the direction sought with a large enough effect; inconclusive = small, poorly fitted or top-dose-only effect, or another doubt; inactive = no such curve, though single readings can be large; an effect the other way counts as inactive or inconclusive; also: % is scaled to controls: 0 for no effect and ±100 for the full control effect; nearly all actives have a fitted effect of over 60% in size
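PC12/HTTQ103-GFP, ecdysone-inducible; teb 100 nM; cpd qHTS titration; GFP aggregates read on laser cytometer, Ex 488/Em 500-530 nm.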
HPGD inh: qHTS Assay for Inhibitors of HPGD (15-Hydroxyprostaglandin Dehydrogenase). 15-hydroxyprostaglandin dehydrogenase [NAD(+)] (Homo sapiens), P15428. purified HPGD, NADH fluorescence kinetic, PGE2 substrate. 150,000 compounds, 4.3% hits. Potency, µM, inactives show at the highest dose activity change, negative = inhibition, most hits filed as inhibitors. AID 894, 2007; also: % is scaled to controls: 0 for no effect and ±100 for the full control effect
Target sequence (P15428 whole entry, looked up): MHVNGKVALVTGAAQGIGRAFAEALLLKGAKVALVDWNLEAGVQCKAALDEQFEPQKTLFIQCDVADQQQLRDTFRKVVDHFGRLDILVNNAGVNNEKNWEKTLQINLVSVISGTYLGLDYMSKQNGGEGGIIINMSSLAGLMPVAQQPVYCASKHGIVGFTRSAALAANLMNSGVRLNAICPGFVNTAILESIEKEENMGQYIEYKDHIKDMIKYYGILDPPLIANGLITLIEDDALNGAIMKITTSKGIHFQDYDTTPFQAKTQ
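NADH formation kinetics: reaction with 30 uM PGE2 and 1 mM NAD+ (final), 20 nM enzyme, Tris-HCl pH 8 with Tween 20, after 15 min compound preincubation at room temperature. Fluorescence change, last versus first of five reads.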
Active calls of the source: *; ? = inconclusive; · = no result given; [ ] = remark or other dose. Compounds with a hit are over-represented: about 9.2% of the library has one in this group of screens. Unless noted, calls follow the shape of the dose curve; as a rule, active = well fitted inhibition curve with a large enough effect (not every such curve was filed as active); inconclusive = small, poorly fitted or top-dose-only effect, or another doubt; inactive = no such curve, though single readings can be large or run the other way. Potency is read from the fitted curve at half-maximal effect.

SMILES	Lamin A splicing	KDM4E inh	HTT cytoprotect	ALDH1A1 inh	HTT aggregate	HPGD inh
CC(NC(=O)C(=O)NCC1CCCO1)c1ccccc1 (centres undefined)	2%[46 µM]	-9%	4%[10 µM]	6%	9%	·
CC1=NN(c2ccccc2)C(=O)C1/C=C1\NC(=S)NC1=O (centres undefined)	·	?	-134%	13µM*	11%	·
Cc1ccc(/C=C/C(=O)Nc2cccnc2)o1	1%	-3%	·	10µM*	-7%	22µM*
CCn1c(SCC(=O)c2ccc(NS(=O)(=O)c3ccccc3)cc2)nnc1-c1cccs1	-4%	?	-11%[0.074 µM]	?	-2%	22µM*
C[N+]1(NCC[N@@+]2(C)CCc3ccccc3C2)CCCCC1	·	·	-5%[10 µM]	17%[13.5 µM]	·	-9%
COC(=O)c1ccc(CNC(=O)COC(=O)CCC2CCCC2)cc1	-12%	2%	14%[10 µM]	-13%	-7%	-21%
Cc1nc(NC(=S)NC(=O)c2cccs2)sc1C(=O)N(C)C	26%	-8%	-43%	4.5µM*	-8%	22µM*
CC(C)(C)OC(=O)NCCc1nnc(SCC(=O)Nc2cccc(Cl)c2)o1	-10%	-4%	-12%	-1%	5%	2%
COC(=O)c1ccc(CSc2nnc(NCc3ccccc3)s2)o1	1%	-2%	-14%[10 µM]	-14%	-2%	14µM*
Cc1ccc(NC(=S)N/N=C2\CCCCC2C)cc1 (centres undefined)	-2%[46 µM]	2%	?	?	-11%	·
COc1ccc2[nH]cc(CCNc3ccnc(-c4ccccc4Cl)n3)c2c1	?	·	-19%	25µM*	·	·
O=C(NNC(=O)c1cccnc1SCc1cccc([N+](=O)[O-])c1)c1ccccn1	?	10µM*	2%[10 µM]	0%	?	-8%
O=C(COC(=O)C12CC3CC(CC(C3)C1)C2)NC12CC3CC(CC(C3)C1)C2	22%[0.0737 µM]	10%	-3%	14µM*	15%	-26%
Cc1cccc(CCNC(=O)C2CCN(c3ncnc4c3nc3n4CCCCC3)CC2)c1	7%[46 µM]	·	·	·	·	·
Cc1nn2c(=O)cc(COC(=O)c3ccc(F)cc3)nc2s1	13%[46 µM]	·	·	·	·	·
CC1(C)COCN1S(=O)(=O)c1ccc(C(=O)Nc2nnc(-c3ccc(Cl)s3)o2)cc1	?	7%	-30%[10 µM]	?	9%	-15%
CCCCOc1ccc(C2C(=O)N(C3CCCCC3)CC(=O)N2CCCC)cc1 (centres undefined)	2%[46 µM]	·	·	·	·	·
c1ccc(CCc2nn3c(Cn4cnc5ccccc54)nnc3s2)cc1	-25%	-4%	7%	3.5µM*	-29%	16µM*
CC(C)(C)NS(=O)(=O)c1ccc(CCC(=O)NCc2cccnc2)cc1	-5%	-5%	0%	?	16%	-8%
CCCn1c(-c2ccc(F)cc2)nc2c(NCCN3CCCCC3)nc(C)nc21	·	?	-16%	?	·	?
O=C(O)CCCCCNC(=O)/C=C/c1ccco1	24%[46 µM]	-2%	-8%[10 µM]	2%	-12%[9.22 µM]	·
O=C(c1cnc(-c2ccc(Cl)cc2)s1)c1ccc(Cl)cc1Cl	2%	1%	-5%	-5%	-6%	35µM*
O=S(=O)(O)c1ccc(N=Nc2ccccc2)cc1	·	0%	-3%[10 µM]	2%[13.5 µM]	19%[9.22 µM]	-11%
CC(C)C(C(=O)Nc1ncn[nH]1)N1C(=O)c2ccccc2C1=O (centres undefined)	8%	2%	-11%[1.9 µM]	-3%	-18%	-1%
O=S(=O)(Nc1ccc(N2CCCCC2)cc1)c1cccs1	?	-1%	-3%	-2%	-10%	25µM*
